NLRP3 yeast inh = NALP3 inflammasome inhibitors in reconstituted yeast, primary screen, luminescence, uHTS; Yeast reconstituted NLRP3/ASC/caspase-1, beta-gal luminescence, 24 h; inhibition, % at 10 µM; hit rate 0.39% among 330,000; AID 2825, 2010;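 active means inhibition of 50% or more; inactive means inhibition below 50%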;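 further: plate controls were induced DMSO wells for no effect and uninduced yeast grown without galactose for full effect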
NALP1 inh = NALP1 inflammasome inhibitors in reconstituted yeast, colorimetric, S. cerevisiae, triplicate retest | S. cerevisiae NALP1/ASC/caspase-1 growth, X-gal OD620, 72 h | inhibition, % at 10 µM | hit rate 0.61% among 280,000 | AID 2071, 2009; in the data active means inhibition mostly above about 24%, no sharp cut-off; inactive means mostly below about 32%
dFosB activator = activators of delta FosB homodimer, primary screen, biochemical, fluorescence polarization, TAMRA-CDK5 oligo, single point; Protein FosB (Mus musculus), P13346; purified delta FosB; percent of positive-control signal above neutral wells; activation, % at 25 µM; hit rate 0.99% among 340,000;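 active means mean activation above about 17%, with every replicate also reaching it, limit read from the data, passing the limit was not always enough; inconclusive means only one of the two conditions met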
Target sequence (P13346 whole entry, looked up): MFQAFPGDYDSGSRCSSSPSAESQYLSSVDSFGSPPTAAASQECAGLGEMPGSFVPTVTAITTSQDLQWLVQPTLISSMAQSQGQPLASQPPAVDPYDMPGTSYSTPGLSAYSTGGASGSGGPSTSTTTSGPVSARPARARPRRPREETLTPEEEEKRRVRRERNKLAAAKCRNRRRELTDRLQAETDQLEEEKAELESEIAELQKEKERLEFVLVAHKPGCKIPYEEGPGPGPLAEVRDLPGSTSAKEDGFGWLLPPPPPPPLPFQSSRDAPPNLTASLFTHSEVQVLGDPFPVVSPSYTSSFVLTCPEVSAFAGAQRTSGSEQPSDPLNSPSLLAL
ZTA counter = ZTA (EBV) inhibition in EBNA-1 counter-screen; inhibition, % at 11 µM; hit rate 0.15% among 320,000; AID 2234; ZTA-DNA binding, fluorescence polarization; in the data active means inhibition above about 33%
Target sequence (P03206 whole entry, looked up): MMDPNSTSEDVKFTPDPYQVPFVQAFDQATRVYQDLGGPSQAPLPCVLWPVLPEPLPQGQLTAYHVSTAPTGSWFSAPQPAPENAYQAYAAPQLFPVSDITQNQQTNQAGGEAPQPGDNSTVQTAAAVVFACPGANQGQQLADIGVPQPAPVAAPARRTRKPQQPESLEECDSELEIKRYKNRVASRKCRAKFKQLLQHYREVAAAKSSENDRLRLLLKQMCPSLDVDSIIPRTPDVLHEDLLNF
EBNA-1 inh = EBNA-1 DNA-binding inhibitors, primary screen, biochemical, fluorescence polarization; inhibition, % at 14.8 µM; hit rate 0.34% among 300,000; in the data active means inhibition above about 28%
PolyA inh = polyadenylation inhibitors in yeast reporter cells, primary screen, luminescence, S. cerevisiae; S. cerevisiae SKY197-pL101 polyadenylation reporter, beta-gal luminescence; efflux-impaired pdr1/pdr3 knockout yeast; score 100 = 6 SD above DMSO; hit rate 0.02% among 300,000; activity score, % at 12 µM; AID 1875, 2009;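 active means lowest replicate activity score at least 50, where 100 means six control SD above control mean; inconclusive means lowest score under 50 but half or more replicates reach 50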;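 further: yeast exposed to compound for 9 h at 30 °C; higher score means more reporter readthrough which indicates perturbed polyadenylation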
Starred values were filed as active, the others as inactive. An excerpt weighted towards active compounds, which were near 2.2% of everything screened.

What do the screens show for `CCOc1ccccc1NC(=O)NCc1ccccn1`?
NLRP3 yeast inh: 5; NALP1 inh: -2; dFosB activator: 1; ZTA counter: -4; EBNA-1 inh: 3; PolyA inh: 12

How did CC1CCc2nc(NC(=O)C3CCCO3)sc2C1 (centres undefined) do in these assays?
NLRP3 yeast inh: 11; NALP1 inh: 33*; dFosB activator: -14; ZTA counter: -3; EBNA-1 inh: -7; PolyA inh: -17

Results for CC[n+]1c(/C=C/N(C)c2ccccc2)n(-c2ccccc2)c2ccc(-c3nc4ccccc4s3)cc21 ?
NLRP3 yeast inh: 39; NALP1 inh: 46*; dFosB activator: -40; ZTA counter: 42*; EBNA-1 inh: 15; PolyA inh: -29

How did CN1\C(=C/C=C/C=C/C=[N+](C)C)C(C)(C)c2ccccc21 do in these assays?
NALP1 inh: 14; dFosB activator: inconclusive; PolyA inh: -2

How did COc1ccc(-n2c(=O)[nH]cc(C(=O)N3CCCc4ccccc43)c2=O)cc1 do in these assays?
NLRP3 yeast inh: -5; NALP1 inh: 27*; dFosB activator: 5; ZTA counter: 2; EBNA-1 inh: -9; PolyA inh: -5

Results for Clc1cccc(Cl)c1/C=N/Nc1c(Cl)cncc1Cl ?
NLRP3 yeast inh: 1; NALP1 inh: 2; dFosB activator: -1; ZTA counter: -2; EBNA-1 inh: 1; PolyA inh: -24

Results for CCCCNC(=O)/C(C#N)=C/c1ccc(-c2ccc(S(=O)(=O)N3CCOCC3)cc2)o1 ?
NLRP3 yeast inh: 7; NALP1 inh: 22; dFosB activator: 5; ZTA counter: 44*; EBNA-1 inh: -9; PolyA inh: 7

Results for CC(=O)Nc1ccc(/C=N/NC(=O)CNS(=O)(=O)c2ccccc2)cc1 ?
NLRP3 yeast inh: 11; NALP1 inh: 12; dFosB activator: -2; ZTA counter: 3; EBNA-1 inh: 0; PolyA inh: 4

Results for O=C(NCCN1CCN(Cc2ccc([N+](=O)[O-])cc2)CC1)C(=O)Nc1ccccc1 ?
NLRP3 yeast inh: 10; NALP1 inh: 44; dFosB activator: 2; ZTA counter: 8; EBNA-1 inh: -1; PolyA inh: 1

Results for CC1(C)COC(c2cc([N+](=O)[O-])ccc2Cl)=N1 ?
NLRP3 yeast inh: 28; NALP1 inh: 1; dFosB activator: -2; ZTA counter: 3; EBNA-1 inh: -17; PolyA inh: -3

How did COc1ccccc1N1CCN(C2CCCN(C(=O)CCn3cncn3)C2)CC1 (centres undefined) do in these assays?
NLRP3 yeast inh: 23; NALP1 inh: 15; dFosB activator: -8; ZTA counter: 15; EBNA-1 inh: 5; PolyA inh: -1

Results for CCc1c(C)nc2ncnn2c1Nc1ccc(C#N)c(Cl)c1 ?
NLRP3 yeast inh: 2; NALP1 inh: 30*; dFosB activator: -3; ZTA counter: -14; EBNA-1 inh: 7; PolyA inh: -4

Results for Nc1c(-c2ccccc2)nc(Cl)nc1-c1ccccc1 ?
NLRP3 yeast inh: 10; NALP1 inh: 34*; dFosB activator: -1; ZTA counter: 6; EBNA-1 inh: -5; PolyA inh: -13

What do the screens show for `Cc1ccc(OCC(=O)NNC(=O)c2ccc(NC(=O)C3CC3)cc2)c(C)c1`?
NLRP3 yeast inh: 18; NALP1 inh: 0; dFosB activator: 34*; ZTA counter: -2; EBNA-1 inh: 4; PolyA inh: 9

Results for COCCCNCCOc1ccc(C(C)(C)c2ccccc2)cc1 ?
NLRP3 yeast inh: 23; NALP1 inh: 46*; dFosB activator: -11; ZTA counter: 17; EBNA-1 inh: -4; PolyA inh: -30

What do the screens show for `O=C(Nc1cccc(N=Cc2cc(Br)cc(Br)c2O)c1)c1ccco1`?
NALP1 inh: 65*; dFosB activator: -6; ZTA counter: 10; EBNA-1 inh: 3; PolyA inh: -56

How did Cc1cccc(-n2nnc(C(=O)NCc3ccccc3Cl)c2N)c1 do in these assays?
NLRP3 yeast inh: 17; NALP1 inh: 27*; dFosB activator: -14; ZTA counter: -17; EBNA-1 inh: -6; PolyA inh: -11

What do the screens show for `c1cc(CNC23CC4CC(CC(C4)C2)C3)ccn1`?
NLRP3 yeast inh: 4; NALP1 inh: 27*; dFosB activator: 0; ZTA counter: -2; EBNA-1 inh: 9; PolyA inh: -4

What do the screens show for `Cc1ccccc1CCNC(=O)C1CCN(S(=O)(=O)c2ccc(-n3cnnn3)cc2)CC1`?
NALP1 inh: 31*; dFosB activator: -2; PolyA inh: 2

How did Cn1ncc(N=Cc2c(O)ccc3ccccc23)c1C(=O)N1CCOCC1 do in these assays?
NLRP3 yeast inh: 4; dFosB activator: -11; ZTA counter: -3; EBNA-1 inh: 2; PolyA inh: -1

How did C#CCOCCOCCOCCNc1nc(N2CCN(C(=O)CCCCCCCCCCNC(=O)[C@H](CCCCN)n3cc(C[C@@H](C)CC)nn3)CC2)nc(N2CCN(C(=O)CCCCCCCCCCNC(=O)[C@H](CCCCN)n3cc(C[C@@H](C)CC)nn3)CC2)n1 do in these assays?
dFosB activator: -296; ZTA counter: 91*; EBNA-1 inh: 7; PolyA inh: 1

Results for Cc1noc(C)c1S(=O)(=O)Nc1ccccc1N1CCOCC1 ?
NLRP3 yeast inh: 6; NALP1 inh: 5; dFosB activator: -4; ZTA counter: 4; EBNA-1 inh: -6; PolyA inh: 7

Results for COC(=O)Cn1c(O)c(N=NC(=O)CNC(=O)c2ccc3c(c2)OCCO3)c2ccccc21 ?
NLRP3 yeast inh: 10; NALP1 inh: 8; dFosB activator: -16; ZTA counter: -4; EBNA-1 inh: -5; PolyA inh: -3

What do the screens show for `CCN(CC)CCNC(=O)c1cn(CCOC)c(=O)c2c1c1ccccc1n2C`?
NLRP3 yeast inh: 6; NALP1 inh: 13; dFosB activator: 0; ZTA counter: -4; EBNA-1 inh: 5; PolyA inh: 1

How did CCN1/C(=C/C=C/c2sc3ccccc3[n+]2CC)Sc2ccccc21 do in these assays?
NLRP3 yeast inh: 43; dFosB activator: inconclusive; ZTA counter: 0; EBNA-1 inh: 15; PolyA inh: 93*

What do the screens show for `C#Cc1cccc(N2C(=O)C3C4C=CC(C3C2=O)C2C(=O)N(c3cccc(C#C)c3)C(=O)C42)c1` (centres undefined)?
dFosB activator: 6

How did C=CC(=O)Nc1cccc(Nc2nc(N[C@H]3CC[C@H](N(C)C)CC3)nc3c2ncn3C(C)C)c1 do in these assays?
dFosB activator: 22*

How did COc1ccccc1C1=NOC(COc2ccc3c(C)cc(=O)oc3c2)C1 (centres undefined) do in these assays?
NLRP3 yeast inh: 18; NALP1 inh: 40*; dFosB activator: -17; ZTA counter: 0; EBNA-1 inh: 4; PolyA inh: -10

How did COc1cccc2c1NC(C(=O)O)C1CC=CC21 (centres undefined) do in these assays?
NLRP3 yeast inh: -9; NALP1 inh: 25; dFosB activator: -9; ZTA counter: 38*; EBNA-1 inh: 20; PolyA inh: -3
